High-throughput results: PubChem BioAssay, National Center for Advancing Translational Sciences (NCATS)
ALOX12 inh – Primary qHTS assay for inhibitors of human arachidonate 12S-lipoxygenase (ALOX12): Round 2 | hit rate 1.1% among 580,000 | Potency, µM (highest dose often 108 µM), inactives show at the highest dose activity change, negative = inhibition, most hits filed as inhibitors | Polyunsaturated fatty acid lipoxygenase ALOX12 (Homo sapiens), P18054 | purified 12hLO, xylenol orange hydroperoxide absorbance | AID 1671190, 2021
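Hydroperoxide product was detected by ferrous iron/xylenol orange as the 573 to 405 nm absorbance ratio. Arachidonic acid at 40 uM (final) was turned over for 30 min at room temperature by 150 nM human 12hLO, pH 7.0 Hepes buffer, after 15 min compound preincubation.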
VDR inhibitor – Inhibitors of the vitamin D receptor (VDR): qHTS; VDR-SRC2-3 peptide fluorescence polarization, 2 h; Potency, µM, without a hit: max response, negative = inhibition, hits mostly inhibitors; hit rate 0.93% among 400,000; AID 504847, 2011
Target sequence (P11473 whole entry, looked up): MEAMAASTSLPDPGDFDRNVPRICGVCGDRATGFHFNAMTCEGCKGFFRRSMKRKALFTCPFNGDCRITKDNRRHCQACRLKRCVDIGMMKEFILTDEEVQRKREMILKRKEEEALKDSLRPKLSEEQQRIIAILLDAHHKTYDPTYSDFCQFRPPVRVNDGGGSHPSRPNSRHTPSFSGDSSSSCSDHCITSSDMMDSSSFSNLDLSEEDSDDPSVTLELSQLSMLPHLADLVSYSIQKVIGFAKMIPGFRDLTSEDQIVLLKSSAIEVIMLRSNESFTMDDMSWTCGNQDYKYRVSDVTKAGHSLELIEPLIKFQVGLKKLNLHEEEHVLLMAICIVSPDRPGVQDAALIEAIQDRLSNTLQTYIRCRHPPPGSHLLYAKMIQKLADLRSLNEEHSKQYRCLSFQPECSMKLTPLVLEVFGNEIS
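Signal is fluorescence polarization, reporting how far test compounds block the interaction of VDR with the SRC2-3 coregulator peptide after a 2 h room-temperature incubation.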
Sfp inh – qHTS Assay for Inhibitors of Bacillus subtilis Sfp phosphopantetheinyl transferase (PPTase). 4'-phosphopantetheinyl transferase ffp (Bacillus subtilis), Q9F4F7. Biochemical Sfp PPTase activity, qHTS. Potency, µM, for inactives: largest response in the series, negative = inhibition, actives largely listed as inhibitors. hit rate 3.5% among 310,000;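 also: the enzyme is Sfp with the accession as filed and its product quenches rhodamine fluorescence; 0% = enzyme reaction without inhibitor and -100% = no enzyme wells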
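Fluorescence-quenching assay with 15 nM Sfp, 5 uM rhodamine-CoA and 12.5 uM BHQ-2-labelled ybbR peptide in pH 7.6 Hepes/MgCl2 buffer. Enzyme was pre-incubated with compound for 15 min at room temperature. Rate was taken from the 30-min fluorescence change (525/598 nm).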
PLK1 PBD block – qHTS for Inhibitors of PLK1-PDB (polo-like kinase 1 - polo-box domain): Primary Screen; Serine/threonine-protein kinase PLK1 (Homo sapiens), P53350; Plk1 PBD binding of FITC phosphopeptide, fluorescence polarization; Potency, µM, inactives show max response, negative = inhibition, most hits filed as inhibitors; hit rate 2.8% among 360,000; AID 720504, 2013; also: series mostly up to about 57 µM; nearly all actives have a fitted effect of over 65% in size
* = called active by the depositor; ? = inconclusive; . = no result shown; [ ] = another dose, or the depositor's remark. Compounds with a hit are over-represented: about 4.2% of the library has one in this group of screens. Calls follow the shape of the dose curve; as a rule, active = well fitted curve in the direction sought with a large enough effect; inconclusive = small, poorly fitted or top-dose-only effect, or another doubt; inactive = no such curve, though single readings can be large; an effect the other way counts as inactive or inconclusive. Unless noted, % is scaled to controls: 0 for no effect and ±100 for the full control effect; potency is read from the fitted curve at half-maximal effect.

SMILES	ALOX12 inh	VDR inhibitor	Sfp inh	PLK1 PBD block
Cn1ccnc1CNCC1(COc2cccnc2)C[C@@H](O)[C@@H](O)C1 (stereo not given in full)	17%	.	.	.
O=C(c1ccco1)c1cn(CC(=O)N2CCCC2)c2ccccc12	1%	-13%	11%	3%
N[C@@H](Cc1cc(CP(=O)(O)O)cc(-c2ccccc2Cl)c1)C(=O)O	270%	-19%	8.9µM*	.
CCC1CN(C(=O)N2CCC(C(=O)N3CCN(c4ccc(F)cc4)CC3)CC2)c2ccccc2O1 (stereo not given)	-3%	-3%	.	.
Cn1cc(C(=O)C(=O)NC2CC2)c2ccccc21	3%	-6%	.	27µM*
O=c1c2cc(N3CCOCC3)ccc2[nH]c(=S)n1Cc1ccco1	-27%	79µM*	7.9µM*	?
COc1cc(C(=S)N2CCOCC2)ccc1OC(=O)c1cccc(C)c1	-3%	-8%	79µM*	?
CCSc1nc2ccccc2n1CC(N)=O	24%	7%	9%	-6%
COC1=CC(=NCl)C=CC1=NCl	.	.	.	13µM*
COc1ccccc1-c1noc(CCC(=O)Nc2cc(C(F)(F)F)ccc2Cl)n1	-19%	-9%	18µM*	-2%
Cc1ccccc1-c1ccc(COc2ccc3c(cnn3CCC(=O)O)c2)cc1	45µM*	.	.	.
COc1cccc(NC=C2C(=O)OC3(CCCCC3)OC2=O)c1	-21%	8%	9%	-2%
O=C(O)c1cccc(-n2c(/C=C/c3ccc([N+](=O)[O-])cc3)nc3ccccc3c2=O)c1	?	-20%	8%	-6%
c1ccc2c(c1)N1CCN=C1N2CCN1CCCCC1	-30%	-8%	5%	-16%
Cc1cc(=O)oc2c(C)c(OC(C)C(=O)NCCCN(C)C)ccc12 (stereo not given)	-11%	.	.	.
CCOC(=O)CSC1=NC(=O)/C(=C/c2ccc(Br)cc2)S1	40µM*	?	56µM*	0.84µM*
COCc1ccc2oc(C(=O)O)cc2c1	0%	-15%	3%	3.4µM*
COc1ccc(OC)c(Nc2nc(-c3sc(N)nc3C)cs2)c1	?	9%	8.9µM*	?
Cc1ccc(C(=O)Nc2cc(S(=O)(=O)N3CCOCC3)ccc2N2CCCC2)cc1	-8%	0%	.	1%
CNc1ccc(Br)cc1C	-29%	.	.	.
CCOc1cccc(C(=O)NCc2ccccc2)c1	-1%	5%	13%	2%
Cc1nn(C)c(Oc2cccc(Cl)c2)c1C#N	-3%	?	3%	8.4µM*
CCOc1ccc(NC(=O)CN(c2ccc(CC)cc2)S(=O)(=O)c2ccccc2)cc1	-56%	.	.	.
O=C1NN(c2ccccc2)C(=O)/C1=C/c1ccc(-c2ccc(C(=O)O)cc2)o1	?	?	-1%	21µM*
CCOc1ccc(CCNC(=O)C2CCC(=O)N2CCc2ccccc2)cc1OCC (stereo not given)	18%	6%	16%	-2%
SMILES	ALOX12 inh	VDR inhibitor	Sfp inh	PLK1 PBD block
O=C(NCCc1ccc(Cl)cc1)C1(c2ccccc2)CC1	0%	2%	7%	1%
Cc1ccc(C)c(NC(=S)NC(C)C(c2cccs2)N2CCOCC2)c1 (stereo not given)	4%	-25%	15%	-5%
CN(C)c1nc(N)nc(/C(C#N)=C/C2CC3C=CC2C3)n1 (stereo not given)	-30%	3%	56µM*	-3%
COc1ccc(C(=O)NC(=S)Nc2ccc([N+](=O)[O-])cc2C)cc1OC	?	-4%	56µM*	-8%
O=c1cc(CN2CCCCC2c2ccccn2)[nH]c2ccc(F)cc12 (stereo not given)	7.9µM*	.	.	.
CCn1c(O)c(N=Nc2ccc3ccccc3n2)c2ccccc21	-6%	-8%	22µM*	-23%
C/C(=N/Nc1ccc(F)cc1F)c1ccccc1Br	50µM*	.	.	.
Cc1nc2ccc(NC(=S)NCCCO)cc2nc1C	?	-5%	56µM*	-26%
COc1ccccc1Cc1nc2ccccc2nc1SCC(=O)N1CCc2ccccc21	0%	1%	.	.
COC(=O)c1ccc(-c2noc(CN(Cc3nccn3C)C(C)C)n2)cc1	33%	-24%	10%	17µM*
COc1ccccc1NS(=O)(=O)c1ccc(NC(C)=O)cc1	28%	-9%	-3%	-4%
CN(CCC#N)C(=O)COC(=O)c1cccnc1Nc1ccccc1F	136%	-11%	9%	27µM*
N#CC12CCCCC1CC1CCCCC1(C#N)N2CCO (stereo not given)	-2%	21%	15%	-5%
COC(=O)C1CN(C(=O)c2cccc(OC(F)F)c2)c2ccccc2O1 (stereo not given)	0%	0%	13%	-3%
O=C(O)C1CCCCC1C(=O)NC1CCCCCCC1 (stereo not given)	-1%	.	.	.
O=C(COc1cccc2ccccc12)N/N=C/C=C/c1ccccc1	-1%	10%	8%	-6%
S=c1[nH]nc(-c2cccnc2)n1/N=C/c1ccccc1	?	4%	-14%	-3%
O=C(O)c1ccc(-n2cccc2/C=N\NC(=O)c2cc3cc(Br)ccc3o2)cc1	35µM*	-16%	-11%	21µM*
CCOC(=O)c1sc(N2C(=O)C(O)=C(C(=O)c3ccco3)C2c2ccc([N+](=O)[O-])cc2)nc1C (stereo not given)	28µM*	89µM*	.	30µM*
O=c1oc2c(CN3CCOCC3)c(O)ccc2c2c1CCCC2	422%	5%	-1%	-2%
COCCC(=O)N1CCC(Oc2ccc(C(=O)NCc3cc(C)n(C)n3)cc2)CC1	4%	-24%	15%	-9%
O=C(Nc1cccs1)Nc1c(F)c(F)c(F)c(F)c1F	-12%	-7%	45µM*	9%
COc1ccc2c(c1OC)CN(C)CCc1cc3c(cc1C(O)C2)OCO3 (stereo not given)	.	-9%	7%	-5%
O=C(O)CCn1cc(-c2ccc(Cl)cc2)nc1-c1ccc(Cl)nc1	-19%	10%	.	-5%
CCCc1nnc(NC(=O)CCC(=O)N2CCN(CCn3c(C)ccc3C)CC2)s1	1%	11%	-3%	-7%
SMILES	ALOX12 inh	VDR inhibitor	Sfp inh	PLK1 PBD block
NC(=O)c1ccc(NC(=O)c2cncn2-c2ccccc2)cc1	?	79µM*	19%	24µM*
S=c1[nH]nc(-c2ccccc2Cl)n1/N=C/C=C/c1ccco1	?	-4%	56µM*	?
Oc1c(CN2CCOCC2)ccc2ccccc12	45µM*	?	6%	24µM*
CCn1c(SCC(=O)NC(=O)NC(C)(C)C)nc2ccccc21	-20%	?	3%	9.5µM*
N#CC1=C(N)OC2=C(CC/C2=C\c2ccc(F)cc2)C1c1ccc(F)cc1 (stereo not given)	.	.	11%	.
CC(C)(Oc1ccc2c(c1)CCC2)C(=O)N1CCC2(CC(=O)NC2=O)C1 (stereo not given)	46%	.	.	.
